CHRM1 antagonist – human CHRM1 antagonism | CHO-K1 hM1, Fluo-8 calcium fluorescence, ACh EC80 antagonist | inhibition, % at 3 µM | 360,000 compounds, 1.3% hits;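 active = percent inhibition above its own plate's cutoff, namely the mean of that plate's compound wells plus 3 SD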;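 note: peak over basal fluorescence ratio during 140 s after agonist addition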
Target sequence (P11229 whole entry, looked up): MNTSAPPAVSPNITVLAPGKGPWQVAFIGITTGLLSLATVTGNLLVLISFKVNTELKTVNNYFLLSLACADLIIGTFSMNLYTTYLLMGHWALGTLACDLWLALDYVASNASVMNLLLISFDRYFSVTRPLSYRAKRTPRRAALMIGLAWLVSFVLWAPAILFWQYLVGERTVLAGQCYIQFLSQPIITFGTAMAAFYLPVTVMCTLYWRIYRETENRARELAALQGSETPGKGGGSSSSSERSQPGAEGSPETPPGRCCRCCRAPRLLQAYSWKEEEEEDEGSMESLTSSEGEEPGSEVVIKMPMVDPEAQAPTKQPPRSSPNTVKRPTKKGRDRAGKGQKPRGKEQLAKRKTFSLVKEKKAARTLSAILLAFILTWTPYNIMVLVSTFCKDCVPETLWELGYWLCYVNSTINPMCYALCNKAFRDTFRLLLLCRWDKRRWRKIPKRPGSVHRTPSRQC
CHRM1 PAM – human CHRM1 positive allosteric modulation; P11229; CHO-K1 hM1, Fluo-8 calcium fluorescence, ACh EC20; 0% = ACh EC20, 100% = maximal ACh; activation, % at 3 µM; 360,000 compounds, 0.088% hits; in the data active = activation above about 19%, passing the limit was not always enough
CHRM1 agonist – agonists of human M1 muscarinic receptor; CHO-K1 hM1, Fluo-8 calcium fluorescence, agonist mode; 0% DMSO, 100% acetylcholine EC100; P11229; activation, % at 3 µM; 360,000 compounds, 0.33% hits;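 active = activation above the run's mean compound activation plus 3 SD, cut at about 16% in these data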;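 note: peak over basal fluorescence ratio within a 140 s kinetic read after compound addition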
M1 ag parental – nonselective activator or artifact in parental CHO-K1 cells. 360,000 compounds, 0.48% hits. Fluo-8 calcium fluorescence; scaled to maximal ATP response, vehicle zero. AID 602248. activation, % at 3 µM; in the data active = activation above about 15%;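 note: untransfected CHO-K1 host cells lacking M1 receptor as counterscreen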
CHO-K1 Ca antag – counter-screen for M1 antagonists: effect in parental CHO-K1 cells; ATP-induced calcium, Fluo-8 fluorescence; inhibition, % at 3 µM; 360,000 compounds, 0.6% hits;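 active = inhibition above a per-plate cutoff, the plate's mean sample inhibition plus 3 SD, cut at about 24% in these data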
CHO-K1 Ca PAM – counter-screen for M1 PAMs: effect in parental CHO-K1 cells. ATP EC20, Fluo-8 calcium fluorescence; 0% at ATP EC20, 100% at ATP max. 360,000 compounds, 0.02% hits. activation, % at 3 µM;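 active = activation above the run cutoff, the mean activation of all test compounds plus 3 SD, cut at about 40% in these data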;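 note: peak over basal fluorescence ratio in a 140 s read after ATP addition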
Of the large screens only hits and unclear results are named; the others gave an inactive call. This is a sample that favours compounds with a hit; in the whole collection about 2.3% have one here.

CCN1CCN(Cc2nc3cc(NC(=O)COc4ccc([N+](=O)[O-])cc4)ccc3n2C)CC1	CHRM1 antagonist 61
Cc1ccc(O)c([C@H](CCN(C(C)C)C(C)C)c2ccccc2)c1	CHRM1 antagonist 100
Cc1ccc(C(C)C)c(OCCNC(=O)c2cncc(Br)c2)c1	none
O=C(N/N=C/c1ccccc1)c1ccc(N2CCOCC2)c([N+](=O)[O-])c1	none
CSc1ccccc1C(=O)C1CCCN(Cc2c(C)n(C)n(-c3ccccc3)c2=O)C1 (stereo not drawn)	CHRM1 antagonist 79
COc1ccccc1N1C(=O)CC(Sc2n[nH]c(-c3cccc(C)c3)n2)C1=O (stereo not drawn)	none
O=C(C[C@@H]1C/C=C\C[C@H](Cc2ccc(F)cc2)C(=O)OC[C@@H](c2ccccc2)NC1=O)NCCO	none
O=C(CSc1nc(-c2ccco2)cc(C(F)(F)F)n1)NC1CCCC1	CHO-K1 Ca antag 24
O=C(COC(=O)/C=C/c1cccc(F)c1)Nc1ncccn1	CHRM1 PAM 24
O=C(Nc1ccccc1F)c1c[nH]c(=O)[nH]c1=O	CHRM1 antagonist 40
CC(C)C(OC(=O)c1cccc(S(=O)(=O)NCC(F)(F)F)c1)C(=O)NC(N)=O (stereo not drawn)	none
CC1(C)Cc2cccc(OCC(=O)OCC(=O)NCc3ccccc3)c2O1	none
Cc1c(CCOC(=O)c2cc([N+](=O)[O-])cc([N+](=O)[O-])c2)sc[n+]1CC(=O)c1ccc(Br)cc1	CHRM1 antagonist 80
COCCCNC(=O)C1c2ccccc2Oc2ccccc21	none
O=C(CSc1nnc2ccccn12)NNC(=O)c1ccccc1F	none
C=CCc1cccc(/C=N/NC(=O)c2ccccc2Br)c1O	CHO-K1 Ca PAM 44
CCN1CCN(C(=O)CCCn2c(C)c3cnn(-c4ccccc4)c(=O)c3c2C)CC1	CHRM1 PAM 25
O=c1c2c(nc3n1CCCCC3)-c1ccccc1CC21CCCC1	CHRM1 antagonist 31
COc1ccc(N2c3ccccc3CN(Cc3ccccc3)[C@@H](C)[C@H]2Cc2cccnc2)cc1	none
CCN(CC)c1nc(C=Cc2ccc(N(C)C)cc2)c2nccnc2n1	CHRM1 antagonist 46, CHRM1 agonist 33, M1 ag parental 45, CHO-K1 Ca antag 44
COC(=O)c1ccc(CN2CCC(n3nccc3NC(=O)C3CC3)CC2)cc1	CHRM1 agonist 19
Cc1ccc(C(=O)NC(=S)N2CCN(c3ccc([N+](=O)[O-])cc3)CC2)cc1	none
COc1ccc(Cl)cc1NC(=S)NCCSc1ccc(C)cc1	none
CCN(Cc1ccccc1)C(=O)CN1C(=O)COc2ccc(S(=O)(=O)N3CCCCCC3)cc21	none
CC1(c2ccc(OC(F)F)cc2)NC(=O)N(CC(=O)Nc2ccc3c(c2)OCO3)C1=O (stereo not drawn)	CHRM1 agonist 39, M1 ag parental 29
Cc1ccccc1CN1C[C@H]2CON(C)[C@H]2C[C@H]1c1cccc(Br)c1	none
Cc1noc(COc2ccccc2OCC(N)=O)n1	M1 ag parental 16
CCN(CC1CCCN(CCc2cccc(F)c2)C1)C(=O)c1ccc(CSC)o1 (stereo not drawn)	CHRM1 antagonist 61
CCc1ccc(NC(=S)N(CCN2CCOCC2)Cc2ccccc2F)cc1	none
CCCCN(CCCC)c1cn[nH]c(=O)c1Cl	CHRM1 antagonist 27
C[C@@H]1CN([C@H](C)CO)S(=O)(=O)c2ccc(C#Cc3ccccc3F)cc2O[C@H]1CN(C)C(=O)c1ccc2c(c1)OCO2	CHRM1 antagonist 27
CN(C)S(=O)(=O)c1ccc(Cl)c(NC(=O)CSc2nc3c(cc2C#N)C(=O)CCC3)c1	M1 ag parental 17
CCOc1ccc(-n2c(-c3ccc(OC)cc3)c[n+]3c2CCCCC3)cc1	none
Cc1ccccc1N(CC(=O)N1CCCCCC1)S(C)(=O)=O	none
O=c1c2ccccc2nnn1CSc1nnc(COc2ccc(Cl)cc2)n1Cc1ccco1	none
O=C1C(=C2CCCCC2)SC(=S)N1Cc1ccco1	CHRM1 antagonist 29
O=C(CN1C(=O)/C(=C/c2ccc(Cl)cc2)SC1=S)NC1C=CS(=O)(=O)C1 (stereo not drawn)	none
Cc1ccc(-c2noc(CCCC(=O)NCC3CCCO3)n2)cc1 (stereo not drawn)	none
O=C(NCCc1cccc(Cl)c1)c1ccc(Cl)c([N+](=O)[O-])c1	none
CCOc1ccccc1C1C2C(=O)N(c3ccccc3)C(=O)C2ON1c1ccccc1 (stereo not drawn)	CHRM1 antagonist 28
O=S(=O)(c1cnccc1N1CCN(CCO)CC1)N1CCCCC1	none
Cc1ccc(-c2cc(C(=O)N3CCN(c4ncccn4)CC3)c3ccccc3n2)cc1	CHRM1 antagonist 31
CN(c1ccccc1)S(=O)(=O)c1cccc(NC(=O)COc2cccc([N+](=O)[O-])c2)c1	none
COc1ccc2c(COC(=O)CNS(=O)(=O)c3ccccc3)cc(=O)oc2c1	none
COC(=O)[C@]1(Cc2ccccc2)N[C@H](c2ccc(-c3ccc(F)cc3)cc2)[C@@H]2C(=O)N(C)C(=O)[C@@H]21	none
CCOc1ccc(S(=O)(=O)N2CCCCC2)cc1NC(=O)CN1C(=O)NC(C)(c2ccc(C)cc2)C1=O (stereo not drawn)	none
CCCS(=O)(=O)NC(=O)C1(C)CCN(C(=O)c2ccccc2Br)C1 (stereo not drawn)	CHRM1 PAM 27
O=C(NCCN1CCCCC1)/C(=C/c1ccco1)NC(=O)c1ccccc1	CHRM1 PAM 31
O=C(NCCn1cc(SCc2ccccc2F)c2ccccc21)c1c(F)cccc1F	CHRM1 antagonist 32
Cc1cc(C(=O)CSc2cccc[n+]2[O-])c(C)n1-c1ccc(OC(F)F)cc1	none
Clc1ccc(CN2CCc3c([nH]c4ccccc34)C2)cc1Cl	none
CN(C)C(CNC(C(=O)Nc1ccc(F)cc1)c1ccccc1)c1ccccc1 (stereo not drawn)	CHRM1 antagonist 84
CC(=O)N1CC(C)Sc2ccc(S(=O)(=O)NC(C)c3ccccc3)cc21 (stereo not drawn)	none
Cc1cc([N+](=O)[O-])ccc1NC(=O)C(C)[n+]1ccccc1 (stereo not drawn)	CHRM1 antagonist 27
CC(C)CCN1CCN(Cc2cc3ccccc3[nH]2)CC1CCO (stereo not drawn)	M1 ag parental 16
CCc1nc(N2CCN(C(=S)NCCCOC)CC2)c2c3c(sc2n1)CCCC3	none
Cc1ccccc1-n1nnnc1SCC(N)=O	none
CC(C)(C)OC(=O)CNC(=O)c1[nH]cnc1C(=O)NCC(=O)OCc1ccccc1	CHRM1 antagonist 35
CCOc1ccccc1/C=N/NC(=O)c1cccc(S(=O)(=O)N(CC)CC)c1	none
CCCC(=O)Nc1ccc(S(=O)(=O)N2CCCC2)cc1	none
C/C(CCc1ccc2c(c1)OCO2)=N\N=C1\NC(=O)CC(C(=O)Nc2ccccc2F)S1 (stereo not drawn)	none
CCN(CC)S(=O)(=O)c1cccc(C(=O)OCC(=O)c2ccc3c(c2)NC(=O)CO3)c1	M1 ag parental 17
CCC(C(=O)c1ccc2ncccc2c1)c1ccccc1 (stereo not drawn)	CHRM1 antagonist 35
O=C(CCc1nc(-c2ccccc2F)no1)Nc1ccc(Oc2ccccc2)cc1	CHO-K1 Ca antag 24
